{"source": "PubChem BioAssay", "note": "Values joined by “and” are separate entries in the source; they are usually repeats but may differ in a detail not shown here. Equal values may be shown once. Active and inactive are the calls of the source. Rule as the data show it, unless noted: active = nuclear beta-catenin stimulation mostly above about 4.2% (no sharp cut-off); inactive = mostly below about 10%.", "data": [{"system": "not listed separately", "assay": "P. berghei load reduction in hepatocytes – cell-based, HepG2, luciferase luminescence, HepG2 viability, primary screen (AID 624349; in the data active = parasite load remaining mostly below about 12%, no sharp cut-off; inactive = mostly above about 10%;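 also: 100% = mean of DMSO negative control wells on the same plate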)", "conditions": "P. berghei liver stage in HepG2, luciferase luminescence, concentration not given here; parasite load remaining: stronger effect = lower value; viability: measured here: HepG2 viability without parasites", "values": [{"smiles": "CN1CCCN=C1/C=C/c1cccs1", "parasite load remaining": "31.2% (inactive) and 87.7% (inactive)", "viability": "47.1% and 90.3%"}, {"smiles": "Cc1ccc(C(=O)c2cc(O)c(O)c([N+](=O)[O-])c2)cc1", "viability": "97%", "parasite load remaining": "26.1% (inactive)"}, {"smiles": "CCC1=C[C@@H]2CN(C1)Cc1c([nH]c3ccccc13)[C@@](C(=O)OC)(c1cc3c(cc1OC)N(C)[C@H]1[C@@](O)(C(=O)OC)[C@H](OC(C)=O)[C@]4(CC)C=CCN5CC[C@]31[C@@H]54)C2", "viability": "85%", "parasite load remaining": "30.5% (inactive)"}, {"smiles": "O=P(O)(O)C(O)(Cn1ccnc1)P(=O)(O)O", "parasite load remaining": "30.2% (inactive)", "viability": "130%"}, {"smiles": "Clc1ccc(C(Cn2ccnc2)OCc2c(Cl)cccc2Cl)c(Cl)c1", "note": "(stereo not drawn)", "viability": "46.9% and 87.2%", "parasite load remaining": "26.3% (inactive) and 91.5% (inactive)"}]}, {"system": "Hepatitis C virus NS3 helicase", "assay": "blockers of NS3h binding to ssDNA – biochemical, fluorescence polarization, LOPAC1280 library, primary screen (AID 687035; in the data active = inhibition above about 37%)", "conditions": "Purified HCV NS3 helicase, Cy5-dT15 ssDNA binding fluorescence polarization; stronger effect = higher value; concentration not given here", "values": [{"smiles": "NCCCC(N)(C(=O)O)C(F)F", "note": "(stereo not drawn)", "inhibition": "-3% (inactive)"}, {"smiles": "CC(C)(C)C(=O)Oc1ccc(S(=O)(=O)Nc2ccccc2C(=O)NCC(=O)O)cc1", "inhibition": "-5% (inactive)"}, {"smiles": "N[C@@H](Cc1c[nH]c2ccc(O)cc12)C(=O)O", "inhibition": "-3% (inactive)"}]}, {"system": "not listed separately", "assay": "compounds altering Cy5-DNA-NS3h complex signal – biochemical, LOPAC1280, artefact control for HCV NS3 helicase inhibitor project (AID 687037; call rule not given here)", "conditions": "Cy5-DNA-NS3h complex fluorescence interference counterscreen", "values": [{"smiles": "NCCCC(N)(C(=O)O)C(F)F", "note": "(stereo not drawn)", "fluorescence ratio (interference)": "1 (inactive)"}, {"smiles": "CC(C)(C)C(=O)Oc1ccc(S(=O)(=O)Nc2ccccc2C(=O)NCC(=O)O)cc1", "fluorescence ratio (interference)": "0.9 (inactive)"}, {"smiles": "N[C@@H](Cc1c[nH]c2ccc(O)cc12)C(=O)O", "fluorescence ratio (interference)": "1 (inactive)"}]}, {"system": "not listed separately", "assay": "Wnt pathway potentiators raising nuclear beta-catenin – imaging, WNT3A-conditioned medium, mouse C2C12, NPC library, primary screen (AID 1117326)", "conditions": "at 10 µM, stronger effect = higher value", "values": [{"smiles": "Cc1cc(=O)c2c(O)c3c(O)cc(=O)c4c3c3c(cc(O)c1c23)C(C)(C)C=4O", "nuclear beta-catenin stimulation": "46.6% (active)"}, {"smiles": "CC(C)OC(=O)OCOP(=O)(CO[C@H](C)Cn1cnc2c(N)ncnc21)OCOC(=O)OC(C)C", "nuclear beta-catenin stimulation": "6.3% (inactive)"}, {"smiles": "O=C(O)c1ccc(-n2nc(-c3ccccc3O)nc2-c2ccccc2O)cc1", "nuclear beta-catenin stimulation": "28.8% (inactive)"}, {"smiles": "COc1ccc(-c2ccc3cc(C(=O)O)ccc3c2)cc1C12CC3CC(CC(C3)C1)C2", "nuclear beta-catenin stimulation": "21.9% (inactive)"}, {"smiles": "COCCCN1CCC(NC(=O)c2cc(Cl)c(N)c3c2OCC3)CC1", "nuclear beta-catenin stimulation": "0.7% (inactive)"}, {"smiles": "CCOC(=O)c1c(C)n(C)c2ccc(O)cc12", "nuclear beta-catenin stimulation": "0.7% (inactive)"}, {"smiles": "NCCCC(N)(C(=O)O)C(F)F", "note": "(stereo not drawn)", "nuclear beta-catenin stimulation": "-0.1% (inactive)"}, {"smiles": "CN1CCCN=C1/C=C/c1cccs1", "nuclear beta-catenin stimulation": "1.3% (inactive)"}, {"smiles": "CC(=O)N[C@H]1[C@H]([C@H](O)[C@H](O)CO)OC(C(=O)O)=C[C@@H]1N=C(N)N", "nuclear beta-catenin stimulation": "0.9% (inactive)"}, {"smiles": "O=[N+]([O-])c1cncn1CCN1CCOCC1", "nuclear beta-catenin stimulation": "-1.1% (inactive)"}, {"smiles": "C=CC(=O)Nc1cc2c(Nc3ccc(F)c(Cl)c3)ncnc2cc1OCCCN1CCOCC1", "nuclear beta-catenin stimulation": "45.9% (active)"}, {"smiles": "Cc1ccc(C(=O)c2cc(O)c(O)c([N+](=O)[O-])c2)cc1", "nuclear beta-catenin stimulation": "5.2% (inactive)"}, {"smiles": "Cc1nnc(C(=O)NC(C)(C)c2nc(C(=O)NCc3ccc(F)cc3)c(O)c(=O)n2C)o1", "nuclear beta-catenin stimulation": "-0.2% (inactive)"}, {"smiles": "Cc1ccccc1C(=O)Nc1ccc(C(=O)N2CCCC(O)c3cc(Cl)ccc32)c(C)c1", "note": "(stereo not drawn)", "nuclear beta-catenin stimulation": "3.2% (inactive)"}, {"smiles": "COc1ccc2cccc(CCNC(C)=O)c2c1", "nuclear beta-catenin stimulation": "1.6% (inactive)"}, {"smiles": "Cc1cc2c(cc1CC(=O)c1sccc1S(=O)(=O)Nc1onc(C)c1Cl)OCO2", "nuclear beta-catenin stimulation": "1.6% (inactive)"}, {"smiles": "C[C@]12CCC(=O)C=C1[C@@H]1C[C@@H]1[C@H]1[C@@H]3[C@@H]4C[C@@H]4[C@@]4(CCC(=O)O4)[C@@]3(C)CC[C@@H]12", "nuclear beta-catenin stimulation": "1.8% (inactive)"}, {"smiles": "CCC1=C[C@@H]2CN(C1)Cc1c([nH]c3ccccc13)[C@@](C(=O)OC)(c1cc3c(cc1OC)N(C)[C@H]1[C@@](O)(C(=O)OC)[C@H](OC(C)=O)[C@]4(CC)C=CCN5CC[C@]31[C@@H]54)C2", "nuclear beta-catenin stimulation": "60.8% (active)"}, {"smiles": "CC1(C)CCC(C)(C)c2cc(NC(=O)c3ccc(C(=O)O)cc3)ccc21", "nuclear beta-catenin stimulation": "8% (inactive)"}, {"smiles": "Cc1ccc(Nc2nccc(N(C)c3ccc4c(C)n(C)nc4c3)n2)cc1S(N)(=O)=O", "nuclear beta-catenin stimulation": "5.9% (inactive)"}, {"smiles": "Clc1ccc(C(Cn2ccnc2)OCc2ccc(Sc3ccccc3)cc2)c(Cl)c1", "note": "(stereo not drawn)", "nuclear beta-catenin stimulation": "8.8% (inactive)"}, {"smiles": "CNC(=O)c1ccccc1Sc1ccc2c(/C=C/c3ccccn3)n[nH]c2c1", "nuclear beta-catenin stimulation": "4.6% (inactive)"}, {"smiles": "CCOC(=O)c1ccc(C#Cc2ccc3c(c2)C(C)(C)CCS3)nc1", "nuclear beta-catenin stimulation": "6% (inactive)"}, {"smiles": "CC(=O)OCC(=O)[C@@]12N=C(C)O[C@@H]1C[C@H]1[C@@H]3CCC4=CC(=O)C=C[C@]4(C)[C@H]3[C@@H](O)C[C@@]12C", "nuclear beta-catenin stimulation": "1.5% (inactive)"}, {"smiles": "O=P(O)(O)C(O)(Cn1ccnc1)P(=O)(O)O", "nuclear beta-catenin stimulation": "0.4% (inactive)"}, {"smiles": "O=c1cc(O)c(Cl)c[nH]1", "nuclear beta-catenin stimulation": "-0.6% (inactive)"}, {"smiles": "Clc1ccc(C(Cn2ccnc2)OCc2c(Cl)cccc2Cl)c(Cl)c1", "note": "(stereo not drawn)", "nuclear beta-catenin stimulation": "1.3% (inactive)"}]}]}
